Data as given in the supplement of paper PMC6555819.

Key:
Test in all cases: PBM binding z-score (relative to random genomic background probes); higher = stronger binding; sequences stand for … in GC…GCGATTGACAGCGTAGAATGAAGG
[1] = tested on: PPARg:RXRa DBDmut IVT, anti-RXR (DBD mutation: RXRa K156A/R161A, NR concentration 270 nM, RXRa partner concentration 90 nM)
Method in brief: (§1)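 Binding z-scores take random background probes as their reference. They come from custom Agilent 4×180K protein-binding microarrays incubated 1 h with ligand-free nuclear receptor dimers, with antibodies against each partner (one per run) detecting binding. Scanned fluorescence was regression-normalized.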

[2] = tested on: PPARg:RXRa IVT, anti-PPARg (NR concentration 270 nM, RXRa partner concentration 90 nM)
Method in brief: as §1

[3] = tested on: PPARg DBDmut IVT, anti-PPARg (DBD mutation: PPARg1 K132A/R137A, NR concentration 270 nM)
Method in brief: as §1

[4] = tested on: PPARg homodimer (NR concentration 180 nM)
Method in brief: as §1

[5] = tested on: PXR:RXRa (NR concentration 270 nM, RXRa partner concentration 90 nM)
Method in brief: as §1

[6] = tested on: PXR homodimer (NR concentration 270 nM)
Method in brief: as §1

[7] = tested on: RARa:RXR (NR concentration 270 nM, RXRa partner concentration 90 nM)
Method in brief: as §1

[8] = tested on: RARa homodimer (NR concentration 270 nM)
Method in brief: as §1

[9] = tested on: RARb:RXRa (NR concentration 270 nM, RXRa partner concentration 90 nM)
Method in brief: as §1

[10] = tested on: RARb homodimer (NR concentration 270 nM)
Method in brief: as §1

[11] = tested on: RARg:RXRa (NR concentration 270 nM, RXRa partner concentration 90 nM)
Method in brief: as §1

[12] = tested on: RARg homodimer (NR concentration 270 nM)
Method in brief: as §1

[13] = tested on: RXRa DBDmut IVT, anti-RXR (DBD mutation: RXRa K156A/R161A, NR concentration 90 nM)
Method in brief: as §1

[14] = tested on: RXRa homodimer (NR concentration 180 nM)
Method in brief: as §1

[15] = tested on: THRa:RXRa (NR concentration 90 nM, RXRa partner concentration 90 nM)
Method in brief: as §1

[16] = tested on: THRa homodimer (NR concentration 90 nM)
Method in brief: as §1

[17] = tested on: VDR homodimer (NR concentration 270 nM)
Method in brief: as §1

Sequence	PBM binding z-score [1]	PBM binding z-score [2]	PBM binding z-score [3]	PBM binding z-score [4]	PBM binding z-score [5]	PBM binding z-score [6]	PBM binding z-score [7]	PBM binding z-score [8]	PBM binding z-score [9]	PBM binding z-score [10]	PBM binding z-score [11]	PBM binding z-score [12]	PBM binding z-score [13]	PBM binding z-score [14]	PBM binding z-score [15]	PBM binding z-score [16]	PBM binding z-score [17]
CGAACTAGGTCAAAGGACAGTTAAAGGCGACGTA	7.76	8.44	1.12	2.07	1.32	0.165	2.42	0.332	4	3.01	4.13	4.51	1.67	3.1	2.49	0.41	0.768
CGAACTAGGTCAAAGGACACTGAAAGGCGACGTA	8.08	8.34	1.03	3.64	1.6	-0.0402	2.85	0.514	3.86	3.06	4.19	4.7	1.6	3.12	2.69	0.861	0.852
CGAACTAGGTCAGCAGGACAGTGAAGAGGTTGGA	7.67	7.57	0.821	0.528	0.361	-0.536	0.95	-0.352	3.61	2.84	2.91	3.91	0.0956	1.51	2	0.264	-0.272
CGAACTAGGTCACCATGACAGTGAAGAGGTTGGA	7.11	8.4	1.33	1.97	1.4	-0.124	2.42	0.707	4.23	3.31	4.27	5.26	1.18	3.17	2.99	1.41	0.264
ATATGTAGGTTAGGGTCATTCAAAAAGTAGGGAA	6.37	6.88	2.24	2.6	4.47	2.2	5.13	2.37	3.59	3.59	4.25	3.19	2.67	5.4	4.28	3.27	3.17
ATAGGTAGGTTAGGGTCATTCAGAAAGTAGGGAA	3.34	4.16	1.6	3.27	5.14	3.11	5.48	3.2	4	3.99	4.32	4.06	2.36	5.28	4.76	3.77	4.51
CGACCTAGGTCAAAGGACAGTGAAAGGCGACGTA	3.69	4	-0.949	1.74	1.42	-0.567	2.9	-0.132	4.05	3.13	4.74	5.05	1.69	4	2.86	0.639	0.41
CGTACTAGGTCACCAGGACAGTGAAGAGGTTGGA	7.9	8.08	4.96	3.11	1.53	0.369	2.86	0.557	4.19	3.24	4.42	5.34	1.55	3.04	3.22	1.88	0.631
CGAACTAGGACACCAGGACAGTGAAGAGGTTGGA	6.02	5.32	-0.0745	0.381	-0.661	-0.233	-0.0962	0.279	0.552	0.545	0.367	0.797	0.0708	0.0879	1.83	1.24	0.472
ATATGTAGGCTAGGGTCATTCAGAAAGTAGGGAA	4.03	4.85	0.962	1.74	3.55	1.05	4.04	1.2	3	2.44	3.25	2.17	2	4.11	3.74	2.36	2.49
CGAAGTAGGTCACCAGGACAGTGAAGAGGTTGGA	8.22	8.92	0.944	1.76	1.71	0.236	2.78	0.426	3.99	3.32	4.39	5.16	1.03	3.57	2.85	1.2	0.581
ATATGTAGGTTAGGGACATTCAGAAAGTAGGGAA	6.18	5.89	1.59	0.688	0.115	0.777	0.618	1.69	1.04	1.11	0.67	1.27	0.8	0.406	2.32	1.51	0.36
CGAACTCGGTCAAAGGACAGTGAAAGGCGACGTA	2.71	3.18	-0.87	0.102	-0.0185	-0.567	0.43	-0.278	2.56	1.9	2.15	2.76	0.447	0.907	0.713	-0.276	-0.121
ATATGTAGTTTAGGGTCATTCAGAAAGTAGGGAA	1.43	2.8	1.5	2.89	4.68	1.83	5.48	1.75	3.42	3.24	4.01	2.73	2.93	5.24	4.29	3.64	4.3
CGAACTAGGTCAAAGGACAGTGCAAGGCGACGTA	7.81	8.11	-0.34	0.639	1.31	-0.108	2.14	-0.256	4.02	3.1	3.95	4.42	1.15	3.24	2.57	0.81	0.767
CGAACTATGTCACCAGGACAGTGAAGAGGTTGGA	4.52	3.71	0.886	0.475	-0.0276	-0.042	0.322	0.192	0.847	0.797	0.591	0.719	-0.0649	0.602	1.66	0.878	0.455
ATATGTAGGTTAGGGTCATTTAGAAAGTAGGGAA	6.56	6.66	2.64	3.47	4.23	1.89	4.82	1.85	3.33	3.38	3.86	2.8	2.29	5.07	4.06	3.22	3.84
CGAACTAGGTCACCAGGACACTGAAGAGGTTGGA	8.03	8.93	1.04	1.58	2.02	0.353	2.73	0.625	4.22	3.48	4.62	5.4	1.56	3.65	3.83	2.39	0.607
CGAACTAGGTCACCACGACAGTGAAGAGGTTGGA	8.39	9	4.26	2.32	1.46	-0.289	2.78	0.591	4.21	3.15	4.59	5.39	1.66	3.31	3.02	1.16	0.592
ATATCTAGGTTAGGGTCATTCAGAAAGTAGGGAA	6.71	6.95	2.23	3.98	4.33	2.01	4.78	2.98	3.43	3.56	4.06	3.32	2.56	4.98	4.14	3.56	4.16
CGACCTAGGTCACCAGGACAGTGAAGAGGTTGGA	4.19	4.65	-0.593	1.87	1.62	-0.328	2.95	-0.595	4.37	3.51	5.3	5.83	1.6	3.92	3.44	1.53	0.503
CGAACTAGGTCAAAGGACAGTGAAAGGCGACGTA	7.94	8.4	3.54	2.15	1.21	-0.123	2.12	-0.0827	3.99	2.83	3.94	4.27	1.3	3.33	2.58	0.464	0.47
ATCTGTAGGTTAGGGTCATTCAGAAAGTAGGGAA	2.86	3.74	2.08	3.23	4.42	2.1	5.21	2.2	3.58	3.65	4.2	3.96	2.35	5.32	4.19	3.53	4.36
CGAACTAGGTTACCAGGACAGTGAAGAGGTTGGA	6.94	6.73	2.08	0.829	-0.124	-0.211	0.296	-0.114	1.13	1.01	0.707	1.05	0.48	0.367	1.62	0.878	0.0565
ATATGTAGGTTAGGGGCATTCAGAAAGTAGGGAA	6.62	6.65	1.93	2.07	1.43	1.48	1.52	1.74	1.86	2.01	1.14	1.14	1.45	1.21	1.73	1.35	1.82
ATATGTATGTTAGGGTCATTCAGAAAGTAGGGAA	2.61	3.27	2.23	2.64	4.24	1.37	4.82	1.45	3.15	3.03	3.74	2.71	2.73	4.9	4.06	3.17	3.27
CGGACTAGGTCAAAGGACAGTGAAAGGCGACGTA	7.7	7.9	0.294	1.67	1.11	-0.218	2.41	0.208	3.69	2.91	3.97	4.51	1.33	3.02	2.57	0.589	0.288
